7 molecules from PubChem BioAssay (Tox21) can be followed below.

Structures are written as SMILES. Values without a mark were called inactive. Records with an inconclusive call do not appear. The source made the active and inactive calls. Unless noted, the call rests on the fitted dose curve.

The nature of experiment [1]: Nuclear factor erythroid 2-related factor 2/antioxidant responsive element (Nrf2/ARE) small molecule agonists: qHTS cell viability counter screen in human keratinocytes (AID 1919968; active means well fitted curve in the direction sought with a large enough effect in the repeat runs; an effect the other way counts as inactive or inconclusive; further: nearly all actives have a fitted effect of over 55% in size). The procedure, abridged:
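In human HaCaT keratinocytes stably expressing an ARE-driven luciferase, compound exposure lasted 23 h at 37 C under 5% CO2. Viable cells are quantified with a protease-based fluorogenic reagent (CellTiter-Fluor) read 1 h after addition.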

Experiment [2] in a line: Nuclear factor erythroid 2-related factor 2/antioxidant responsive element (Nrf2/ARE) small molecule agonists: luciferase reporter gene qHTS assay in human keratinocytes (AID 1919969). Further: nearly all actives have a fitted effect of over 35% in size. Background: Reporter assays use an easily measured gene product as a stand-in for the process of interest.
For experiment [3], the target named is Gonadotropin-releasing hormone receptor (Homo sapiens) (UniProt P30968). The experiment is described as follows: Human gonadotropin-releasing hormone receptor (GnRHR) small molecule agonists, calcium flux assay in GnRHR-HEK293 cells (AID 1920063). Further: nearly all actives have a fitted effect of over 35% in size. The procedure, abridged: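 Intracellular calcium rise is the read-out: engineered human GnRHR HEK293 cells, dye-loaded, are exposed to DMSO-dissolved compounds and fluorescence at Ex/Em 480/540 is tracked for 3 min.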
A general note: A change in cytosolic calcium serves as a functional read-out for many receptors and channels.

Experiment [4] concerns the target KiSS-1 receptor (Homo sapiens) (UniProt Q969F8). The experiment can be described thus: Human kisspeptin (KISS1R) small molecule agonists, calcium flux assay in KISS1R-HEK293 cells (AID 1920064; active means well fitted curve in the direction sought with a large enough effect in the repeat runs; an effect the other way counts as inactive or inconclusive). The procedure, abridged:
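Concentration-response testing used 15 concentrations in triplicate on human KISS1R-expressing HEK293 cells. Calcium-dependent fluorescence (Ex/Em 480/540) was followed kinetically for 3 min after compound transfer.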

Experiment [5] in a line: G protein-coupled receptor (GPCR) small molecule agonists, calcium flux assay: HEK293 wild type cell line counter screen (AID 1920065). A digest of the protocol:
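Fluorescence intensity signals activation. After overnight (18 h) culture and a 1 h calcium dye load at 37 C, compounds are added by pin tool and the plate read at 480/540 nm for 3 min in 1 s steps.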

The nature of experiment [6]: p53 small molecule agonists, cell-based qHTS assay with human liver microsomes (AID 1963577). A digest of the protocol: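 p53RE-bla cells, 4,000/well, compound added after 5 h, with human liver microsomes 0.5 mg/mL and NADPH 0.5 mg/mL final; 16 h at 37 C, then LiveBLAzer 2 h RT, fluorescence.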
For orientation: qHTS replaces the single test concentration by a dilution series.

A short description of experiment [7]: p53 small molecule agonists, cell-based qHTS assay with rat liver microsomes (AID 1963578). The procedure, abridged: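 p53RE-bla cells, 4,000/well, pre-incubated 5 h, then given compounds plus rat liver microsomes (0.5 mg/mL final) and NADPH (0.5 mg/mL final). Incubation 16 h at 37 C; beta-lactamase reporter read by LiveBLAzer fluorescence after 2 h at room temperature.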

The nature of experiment [8]: p53 small molecule agonists, cell-based qHTS assay with human liver microsomes: qHTS cell viability counter screen (AID 1963579). Further: nearly all actives have a fitted effect of over 45% in size. The procedure, abridged: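 p53RE-bla cells, 4,000/well, dosed 5 hours after plating, with human liver microsomes (0.5 mg/mL final) plus NADPH (0.5 mg/mL final), 16 hours at 37 C. Viability read as CellTiter-Glo luminescence after 30 min at room temperature.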

Experiment [9] in a line: p53 small molecule agonists, cell-based qHTS assay with rat liver microsomes: qHTS cell viability counter screen (AID 1963580). Further: nearly all actives have a fitted effect of over 45% in size. The procedure, abridged: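 Rat liver microsome (0.5 mg/mL final) and NADPH (0.5 mg/mL final) co-incubation with compounds for 16 h at 37 C on HCT-116 p53RE-bla cells; cytotoxicity taken from intracellular ATP luminescence.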
Experiment [10] can be described thus: p53 small molecule agonists, cell-based qHTS assay (AID 1963582; active means well fitted activation curve with a large enough effect in the signal ratio in the repeat runs, not every such curve was filed as active; the % refers to the signal ratio). A digest of the protocol: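 After plating, p53RE-bla cells sat 5 h in the incubator; compounds or DMSO vehicle were pinned in; a 16 h incubation at 37 C followed; FRET substrate was added and, 2 h later at RT, fluorescence was measured.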
Experiment [11] deals with 5-hydroxytryptamine receptor 2A (Homo sapiens) (UniProt P28223). The experiment is described as follows: 5-hydroxytryptamine receptor 2A (HTR2A) small molecule antagonists, cell-based qHTS assay (AID 1963586). Further: nearly all actives have a fitted effect of over 45% in size. Further: potency means the concentration at half of the fitted maximal effect. The procedure, abridged: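 CHO cells stably expressing human HTR2A were plated for 18 h at 37 C, then loaded with calcium dye for 1 h. Compounds were preincubated 5 min at room temperature before DOI (4 nM solution) was added. Kinetic fluorescence was read for 3 min.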

For experiment [12] the target is unchanged. The experiment can be described thus: 5-hydroxytryptamine receptor 2A (HTR2A) small molecule agonists, cell-based qHTS assay (AID 1963587). Further: nearly all actives have a fitted effect of over 30% in size. The procedure, abridged: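 Kinetic calcium-flux fluorescence (2 min, 1 sec intervals) after compound addition in agonist mode. HTR2A-CHO cells were cultured 18 h, then dye-loaded 1 h at 37 C.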
For experiment [13], the target named is Muscarinic acetylcholine receptor M1 (Homo sapiens) (UniProt P11229). The experiment is described as follows: Cholinergic receptor muscarinic 1 (CHRM1) small molecule antagonists, cell-based qHTS assay (AID 1963588). Further: nearly all actives have a fitted effect of over 40% in size. Further: potency means the concentration at half of the fitted maximal effect. The procedure, abridged: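 Compounds were tested at 15 concentrations in three independent runs. Dye-loaded CHRM1-CHO cells were exposed 5 min at room temperature before stimulation by acetylcholine added at 50nM. Intracellular calcium was read kinetically on FDSS for 3 min.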

Experiment [14] shares this target. The experiment can be described thus: Cholinergic receptor muscarinic 1 (CHRM1) small molecule agonists, cell-based qHTS assay (AID 1963589). Further: nearly all actives have a fitted effect of over 35% in size. A digest of the protocol:
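Fluorescent calcium dye reports M1 activation in stably transfected CHO cells. Compounds, 15 concentrations, added after 1 h dye loading at 37 C; kinetic reading at 1 sec intervals.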

Experiment [15] addresses Beta-2 adrenergic receptor (Homo sapiens) (UniProt P07550). The experiment is described as follows: Adrenergic beta2 receptor (ADRB2) small molecule antagonists, cell-based qHTS assay (AID 1963592). Further: series mostly up to about 92 µM; nearly all actives have a fitted effect of over 50% in size. The procedure, abridged:
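Assay format: CHO-ADRB2 cells, 18-20hr seeding at 37C/5% CO2, then compound plus 1nM isoproterenol agonist mix for 0.5hr RT. Homogeneous time-resolved fluorescence cAMP detection after 1hr, expressed as 665/615 nm ratio.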

In experiment [16] the target is D(2) dopamine receptor (Homo sapiens) (UniProt P14416). The experiment is described as follows: Dopamine D2 receptor (DRD2) small molecule agonists, cell-based qHTS assay (AID 1963594). Further: nearly all actives have a fitted effect of over 35% in size. A digest of the protocol: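 cAMP accumulation in DRD2-HEK293 cells measured by HTRF after 1 h detection; compounds added 10 min before NKH477 (200nM […]) forskolin-analogue stimulation, 30 min at room temperature, with Ro20-1724 present at 0.1 mM final.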

The target is the same in experiment [17]. The experiment can be described thus: Dopamine D2 receptor (DRD2) small molecule antagonists, cell-based qHTS assay (AID 1963595; active means well fitted inhibition curve with a large enough effect in the signal ratio in the repeat runs, with a control signal flat; the % refers to the signal ratio; further: potency means the concentration at half of the fitted maximal effect). The procedure, abridged:
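Human DRD2 antagonist qHTS measuring cAMP by HTRF. The cells are exposed to compound for 10 min, then to NKH477 (200 nM) and quinpirole (12 nM) for 30 min at RT, with Ro20-1724 (0.1 mM) present throughout.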

Experiment [18] in a line: cAMP Responsive Elements (CRE) small molecule agonists, cell-based qHTS assay (AID 1963590). The procedure, abridged: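 Compound exposure lasted 3 h at 37 C/5% CO2 in CRE-bla HEK 293T cells grown in assay medium with 10% dialyzed FBS and 25 mM HEPES. Reporter signal came from LiveBLAzer B/G FRET substrate, 2 h, room temperature.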
Experiment [19] can be described thus: cAMP Responsive Elements (CRE) small molecule antagonists, cell-based qHTS assay (AID 1963591; active means well fitted inhibition curve with a large enough effect in the signal ratio in the repeat runs, not every such curve was filed as active; the % refers to the signal ratio). The procedure, abridged:
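Stimulation used NKH477 at a final 0.25 uM for 3 h in compound-treated CRE-bla HEK293T cells, seeded 18 h beforehand. Reporter activity was measured with LiveBLAzer B/G FRET substrate after 2 h at room temperature.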

Chain of Beta-2 adrenergic receptor (Homo sapiens) (P07550 whole entry, looked up): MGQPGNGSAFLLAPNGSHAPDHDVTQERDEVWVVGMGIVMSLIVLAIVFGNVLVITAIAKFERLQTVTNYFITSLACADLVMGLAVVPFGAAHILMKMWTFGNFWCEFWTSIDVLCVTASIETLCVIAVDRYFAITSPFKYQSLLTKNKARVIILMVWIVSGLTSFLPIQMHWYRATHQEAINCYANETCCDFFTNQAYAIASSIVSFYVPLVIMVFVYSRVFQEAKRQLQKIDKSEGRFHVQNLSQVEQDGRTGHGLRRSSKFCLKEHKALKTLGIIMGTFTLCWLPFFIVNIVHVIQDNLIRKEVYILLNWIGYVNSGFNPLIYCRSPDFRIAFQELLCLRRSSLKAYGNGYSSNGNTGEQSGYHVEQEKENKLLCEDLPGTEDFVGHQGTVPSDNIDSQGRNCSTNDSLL
Chain of Gonadotropin-releasing hormone receptor (Homo sapiens) (P30968 whole entry, looked up): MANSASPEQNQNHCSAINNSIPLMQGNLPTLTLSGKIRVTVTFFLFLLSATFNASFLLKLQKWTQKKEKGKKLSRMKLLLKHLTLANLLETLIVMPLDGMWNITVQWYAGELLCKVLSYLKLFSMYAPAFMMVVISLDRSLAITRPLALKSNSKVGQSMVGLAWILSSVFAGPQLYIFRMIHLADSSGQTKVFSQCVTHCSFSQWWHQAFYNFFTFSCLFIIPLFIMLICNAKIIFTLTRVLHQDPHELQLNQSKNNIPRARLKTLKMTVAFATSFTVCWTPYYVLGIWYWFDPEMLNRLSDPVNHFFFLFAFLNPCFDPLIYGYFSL
Chain of Muscarinic acetylcholine receptor M1 (Homo sapiens) (P11229 whole entry, looked up): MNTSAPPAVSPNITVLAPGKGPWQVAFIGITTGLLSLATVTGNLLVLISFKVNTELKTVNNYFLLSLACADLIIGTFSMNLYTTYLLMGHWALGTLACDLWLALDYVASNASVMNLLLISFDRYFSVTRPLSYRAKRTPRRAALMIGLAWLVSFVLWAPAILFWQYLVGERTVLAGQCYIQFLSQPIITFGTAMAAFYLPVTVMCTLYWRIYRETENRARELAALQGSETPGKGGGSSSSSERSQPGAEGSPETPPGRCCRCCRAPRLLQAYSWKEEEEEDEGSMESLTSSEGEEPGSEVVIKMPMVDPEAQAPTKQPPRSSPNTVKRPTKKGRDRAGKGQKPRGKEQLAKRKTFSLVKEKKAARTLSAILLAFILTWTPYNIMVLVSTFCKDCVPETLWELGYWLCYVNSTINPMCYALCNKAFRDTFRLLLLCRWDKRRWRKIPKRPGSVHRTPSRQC
Chain of D(2) dopamine receptor (Homo sapiens) (P14416 whole entry, looked up): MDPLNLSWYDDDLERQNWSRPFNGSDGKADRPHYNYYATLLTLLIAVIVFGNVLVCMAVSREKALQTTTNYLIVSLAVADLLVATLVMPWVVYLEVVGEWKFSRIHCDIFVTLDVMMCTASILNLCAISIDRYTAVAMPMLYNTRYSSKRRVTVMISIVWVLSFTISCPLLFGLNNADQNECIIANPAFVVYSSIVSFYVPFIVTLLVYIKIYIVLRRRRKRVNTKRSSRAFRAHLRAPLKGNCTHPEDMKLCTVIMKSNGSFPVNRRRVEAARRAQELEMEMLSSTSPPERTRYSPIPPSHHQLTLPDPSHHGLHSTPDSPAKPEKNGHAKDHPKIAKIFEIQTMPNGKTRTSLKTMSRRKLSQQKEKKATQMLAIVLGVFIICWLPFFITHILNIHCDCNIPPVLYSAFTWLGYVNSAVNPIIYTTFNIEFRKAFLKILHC
Chain of KiSS-1 receptor (Homo sapiens) (Q969F8 whole entry, looked up): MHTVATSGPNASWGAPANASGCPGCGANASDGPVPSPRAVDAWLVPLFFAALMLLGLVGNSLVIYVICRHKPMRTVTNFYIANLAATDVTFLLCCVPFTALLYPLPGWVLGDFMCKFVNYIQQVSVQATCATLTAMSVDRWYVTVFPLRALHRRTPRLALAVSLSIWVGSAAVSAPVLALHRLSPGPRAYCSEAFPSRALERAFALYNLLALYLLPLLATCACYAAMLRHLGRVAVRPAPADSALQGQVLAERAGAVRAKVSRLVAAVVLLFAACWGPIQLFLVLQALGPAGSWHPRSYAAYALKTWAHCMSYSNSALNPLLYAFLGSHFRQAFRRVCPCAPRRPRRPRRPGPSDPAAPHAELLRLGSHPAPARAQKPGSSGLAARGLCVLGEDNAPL
Chain of 5-hydroxytryptamine receptor 2A (Homo sapiens) (P28223 whole entry, looked up): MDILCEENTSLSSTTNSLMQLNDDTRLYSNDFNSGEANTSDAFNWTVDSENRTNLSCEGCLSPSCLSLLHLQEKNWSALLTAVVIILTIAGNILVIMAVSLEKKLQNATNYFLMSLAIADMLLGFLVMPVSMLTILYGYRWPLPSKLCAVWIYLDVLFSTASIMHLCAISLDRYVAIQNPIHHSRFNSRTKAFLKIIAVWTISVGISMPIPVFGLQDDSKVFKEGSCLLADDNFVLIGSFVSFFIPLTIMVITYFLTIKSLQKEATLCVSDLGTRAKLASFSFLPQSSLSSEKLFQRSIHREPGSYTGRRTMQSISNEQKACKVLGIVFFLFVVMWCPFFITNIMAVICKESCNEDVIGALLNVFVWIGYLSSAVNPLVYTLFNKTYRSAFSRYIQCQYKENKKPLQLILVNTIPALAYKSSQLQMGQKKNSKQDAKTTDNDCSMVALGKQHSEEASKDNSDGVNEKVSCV

Turning to `O=C(O)Cc1cn(-c2ccccc2)nc1-c1ccc(Cl)cc1`, the Potency result in [1], in experiment [2], in [3], in experiment [6], in [7] and in experiment [8] was “inactive” each time. In addition, the Potency entry in experiment [9], in experiment [10], in experiment [11], in [12], in experiment [13] and in experiment [14] was “inactive” in each case. Moreover, the Potency result in [15], in experiment [16] and in [17] was “inactive” throughout. The outcome in experiment [4] and in experiment [5] was inactive.
As to `C=CCOc1c(Br)cc(C(C)(C)c2cc(Br)c(OCC=C)c(Br)c2)cc1Br`, the Potency result in [1], in experiment [2], in [3], in experiment [6], in [7] and in experiment [8] was “inactive” in each case. The Potency result in experiment [9], in experiment [10], in experiment [11], in experiment [12], in [13] and in [14] was “inactive” throughout. The Potency result in [18], in [19], in experiment [15], in experiment [16] and in experiment [17] was “inactive” throughout. Moreover, the result in experiment [4] and in experiment [5] was inactive.
On to `CCCCC(CC)COC(=O)CCCCCCCCC(=O)OCC(CC)CCCC` (stereo unspecified), for which the Potency result in experiment [1], in [2], in [3], in experiment [6], in [7] and in experiment [8] was “inactive” each time. Further, the Potency entry in experiment [9], in [10], in experiment [11], in [12], in experiment [13] and in experiment [18] was “inactive” throughout. The Potency result in experiment [19], in experiment [15], in experiment [16] and in [17] was “inactive” throughout. The result in experiment [4] and in experiment [5] was inactive.
As for `C[C@H](CN1CCCC1)C(=O)c1ccc(C(F)(F)F)cc1`, the Potency result in experiment [1], in [2], in experiment [3], in experiment [6], in experiment [7] and in experiment [8] was “inactive” throughout. The Potency entry in experiment [9], in [10], in experiment [11], in experiment [12], in experiment [14] and in [18] was “inactive” throughout. Further, the Potency result in experiment [15], in experiment [16] and in [17] was “inactive” each time. The result in experiment [4] and in [5] was inactive.
For the molecule `O=C1OC(=O)C2C3C=CC(C3)C12` (stereo unspecified), the Potency result in experiment [1], in experiment [2], in experiment [3], in [6], in experiment [7] and in experiment [8] was “inactive” throughout. The Potency result in [9], in [10], in [11], in [12], in [14] and in experiment [18] was “inactive” each time. The Potency result in experiment [19] and in [17] was “inactive” in each case. Moreover, the result in [4] and in [5] was inactive.
As for `CN1CCN(C2=Nc3ccccc3Sc3ccc(Cl)cc32)CC1`, the Potency entry in experiment [1], in experiment [2], in experiment [3], in [6], in experiment [7] and in experiment [8] was “inactive” in each case. The Potency result in experiment [9], in experiment [10], in experiment [12], in experiment [14], in experiment [15] and in [16] was “inactive” each time. Also, the outcome in experiment [4] and in experiment [5] was inactive. The Potency in experiment [11] is 81.8 nM (active); in experiment [13] it was 1450 nM (active); in [17], 5960 nM (active).
As for `Cc1cc(N)c2cc(NC(=O)Nc3ccc4nc(C)cc(N)c4c3)ccc2n1`, the Potency entry in [1], in [2], in experiment [3], in experiment [6], in experiment [7] and in experiment [8] was “inactive” each time. In addition, the Potency entry in experiment [9], in experiment [10], in [11], in [12], in experiment [13] and in experiment [14] was “inactive” in each case. The Potency result in experiment [18], in experiment [19] and in experiment [16] was “inactive” in each case. For the same molecule, the result in experiment [4] and in experiment [5] was inactive.
